Measured values taken from PubChem BioAssay.
Where “and” joins values, the source holds several entries; their conditions need not be identical. Equal entries are not always repeated.

Assay: binders of probe aHhip on microarray, primary screen, stem cell growth factor project, biochemical, small-molecule microarray, fluorescence 635/667 (AID 1087);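 also: score merges spot fluorescence at 667nm with spot signal to noise ratio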
Settings: higher = more signal

SMILES | composite z-score
C=CCN(CCCC)C(=O)C1N(c2ccc(CCO)cc2)C(=O)C2C(C(=O)O)C3C=CC21O3 (stereo not given) | -0.48 and -0.137
COC(=O)C1=C(C)N(Cc2ccccc2)C2=C3C(=O)N(c4ccccc4)C(=O)[C@@H]3[C@@](O)(C(=O)OC)C(=O)N2[C@@H]1c1ccccc1 | -0.166 and -0.375
CCC[C@@H]1C[C@@]1(CCC)[C@@H](NC(=O)c1ccc(-c2ccccc2)cc1)c1cccc(Cl)c1 | 2.73 and 0.663
C=CCN(C(=O)C(c1cccs1)N(C(=O)/C=C\C(=O)O)c1ccc(CCO)cc1)C(C)(C)C (stereo not given) | -0.0618 and -0.134
C=CCN(Cc1ccccc1)C(=O)C1N(CCCCCCO)C(=O)C2C(C(=O)O)C3C=CC21O3 (stereo not given) | -0.5 and -0.204
COc1ccc(COC(=O)NN=C2C[C@@H](O)[C@@H](O)[C@@H]3[C@@H]4C(=O)N(C(C)(C)C)C(=O)[C@@H]4CC[C@H]23)cc1 | -0.13
O=C1NC(=O)C2C1C=CC(C(O)c1ccc([N+](=O)[O-])cc1)N2Nc1ccc(Cl)cc1Cl (stereo not given) | -0.226 and -0.236
COC(=O)C1=C(C)N(Cc2ccccc2)C2=C3C(=O)CCC[C@@H]3[C@@](O)(C(=O)OC)C(=O)N2[C@@H]1c1ccccc1 | 0.136 and -0.0994
C[N+](C)(C)CCCCNC(=O)[C@H]1C[C@H]2C(=O)N[C@@H](CCCC[N+](C)(C)C)C(=O)N2[C@H]1c1cccc(OCCO)c1 | 0.142 and -0.41
C=CCN(CCCCC)C(=O)C1N(c2ccc(CCO)cc2)C(=O)C2C(C(=O)O)C3C=CC21O3 (stereo not given) | -0.4 and -0.175
CC(C)C(=O)N[C@@H]1CCCN1C(=O)C=Cc1ccccc1 | -0.0994
C[C@@H](ON=C1[C@H]2CCn3c(=O)n(-c4ccccc4)c(=O)n3[C@H]2[C@H](O)[C@@H]2O[C@H]12)c1cn([C@H](CO)Cc2ccccc2)nn1 | -0.64
C=CCN1C(=O)[C@]2(O[C@H](CCn3cc(CCO)nn3)[C@@H]([Si](C)(C)c3ccc(OC)cc3)[C@@H]2C)c2cc(N3C(=O)c4cccc5cccc3c45)ccc21 | -0.0618 and 0.157
COC(=O)[C@@]1(Cc2ccc(F)cc2)[C@H]2c3cc(C(=O)N4CCCC4)n(Cc4c(CO)[nH]cc(C)c4=O)c3C[C@H]2CN1C(=O)c1ccccc1 | 1.42 and 0.314
C=CCN(CCCCC)C(=O)C1N(c2c(Cl)cccc2CO)C(=O)C2C(C(=O)O)C3C=CC21O3 (stereo not given) | -0.169 and -0.213
C=CCN(C(=O)C1N(c2c(Cl)cccc2CO)C(=O)C2C(C(=O)O)C3C=CC21O3)C(C)(C)C (stereo not given) | -1.01 and 0.51
COC(=O)[C@@]1(Cc2ccc(OC)cc2)[C@H]2c3cc(C(=O)N(C)C)n(Cc4ccc(O)c(OC)c4)c3C[C@H]2CN1C(=O)c1ccccc1 | 0.329 and 0.483
C=CCN(C(=O)C1N(C(C)(C)CO)C(=O)C2C(C(=O)O)C3C=CC21O3)c1ccc(OC)cc1 (stereo not given) | -0.169 and -0.204
C[N+](C)(C)CCCCNC(=O)[C@@H]1C[C@@H]2C(=O)N[C@@H](CCCC[N+](C)(C)C)C(=O)N2[C@@H]1c1cccc(OCCO)c1 | 0.463 and -0.0994
CCCC[C@@H]1CN2[C@@H](CC[C@@H](C)[C@@H]2c2ccc(Br)cc2)C(=O)O1 | -0.142 and -0.306

SMILES | composite z-score
CCN1C(=O)[C@H]2[C@H]3[C@H](O)[C@H](O)CC(=NOC)[C@@H]3CC[C@H]2C1=O | 0.0024
C=C[C@H](OC)[C@@H](O)c1ccc(OCCO)cc1 | -0.405 and -0.268
COC(=O)C1=C(C)N(Cc2ccccc2)[C@]23O[C@](C(=O)OC)(C(=O)N2[C@@H]1c1ccccc1)[C@@H](c1ccccc1)[C@@H]3C(=O)c1ccccc1 | -0.132 and -0.226
CCOC(=O)[C@@H]1CC=C2CC1C(=O)N1CCC[C@@H]1[C@H]2O[Si](C)(C)C(C)(C)C (stereo not given in full) | -0.0994 and -0.252
CCOC(=O)[C@@H]1CC2O[C@]23C[C@@H]1C(=O)N1CCC[C@@H]1[C@H]3O[Si](C)(C)C(C)(C)C (stereo not given in full) | -0.207 and -0.231
Cc1ccc(S(=O)(=O)OC[C@@H]2CN3[C@@H](CC[C@@H](C)[C@@H]3c3ccc(Br)cc3)C(=O)O2)cc1 | 0.21 and 0.268
COC(=O)C1=C(C)N(Cc2ccccc2)[C@]23O[C@](C(=O)OC)(C(=O)N2[C@@H]1c1ccccc1)[C@H]1C(=O)N(c2ccccc2)C(=O)[C@H]13 | 0.192 and -0.0672
CCOC(=O)c1ccc(NC(=O)O[C@H]2[C@H](OC(=O)Nc3ccccc3)[C@H](OC(=O)Nc3ccccc3)[C@@H](OC)O[C@@H]2CO)cc1 | -0.24 and -0.141
C[N+](C)(C)CCCCCCNC(=O)[C@H]1C[C@H]2C(=O)N[C@@H](CCCC[N+](C)(C)C)C(=O)N2[C@H]1c1ccc(O)cc1 | -0.0994 and 0.2
Cc1ccc(S(=O)(=O)N[C@@H]2COC(=O)CC=C[C@@H](C)[C@@H]3C=C[C@H](O)[C@@H](COC(=O)CC=C[C@H]2C)O3)cc1 | 0.0243 and -0.26
CCCNC(=O)OC[C@H]1O[C@H](CCON=C(C)CCC(=O)OC[C@H]2O[C@H](C#Cc3ccccc3)C=C[C@@H]2Oc2ccc(C)cc2)C=C[C@@H]1Oc1ccc(OC)cc1 | 1.27
C=CCN(CCCC)C(=O)C1N(C(C)(C)CO)C(=O)C2C(C(=O)O)C3C=CC21O3 (stereo not given) | -0.204 and -0.0645
C=C[C@@H](C)[C@H](O)c1ccc(O)c2ccccc12 | 0.0373 and -0.261
C=CCN(Cc1ccccc1)C(=O)C1N(C(C)(C)CO)C(=O)C2C(C(=O)O)C3C=CC21O3 (stereo not given) | -0.274 and -0.169
C=CC[C@H](O)c1ccc(OCCO)cc1 | -0.261 and -0.296
C=CCN(C(=O)C(c1cccs1)N(C(=O)/C=C\C(=O)O)c1ccc(CCO)cc1)c1ccc(OC)cc1 (stereo not given) | -0.134 and -0.204
C=CC[C@@H](O)c1ccc(OCCO)cc1 | -0.184 and -0.134
C=CCN(C(=O)C1N(CCCCCCO)C(=O)C2C(C(=O)O)C3C=CC21O3)c1ccc(OC)cc1 (stereo not given) | -0.126 and 0.0623
COC(=O)C1=C(C)N(Cc2ccccc2)C2=C(C(=O)c3ccccc3)[C@H](c3ccccc3)[C@@](O)(C(=O)OC)C(=O)N2[C@@H]1c1ccccc1 | -0.236 and 0.625
Cc1ccc(S(=O)(=O)N[C@H]2COC(=O)[C@@H](C)COC(=O)[C@H](C)NC(=O)CC=C[C@H]2C)cc1 | -0.0618
